Drawing on PubChem BioAssay (EPA / NIEHS), this text covers outcome and AC50 for five compounds.

One may read the AC50 as the concentration giving half of the maximal activity seen.

Read-out in assay [1]: sulfotransferase 2A1 (SULT2A1), SULT2A1 (gene 6822)
In words: LTEA_HepaRG_SULT2A1: Life Technologies and Expression Analysis (LTEA) Assay for sulfotransferase 2A1 (SULT2A1) using HepaRG (AID 2283531; active = hit-call score of the fitted dose curve at least 0.9, where 1 is the maximum; inactive = score below 0.9). As to conditions: mRNA level, 48 h; actives raise or lower the signal. The procedure, abridged:
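Cells were plated and cultured 48 h, switched to serum-free induction medium, then dosed in duplicate for 48 h (8 concentrations, max 100 uM). RNA was isolated and SULT2A1 expression measured by qRT-PCR; gain or loss of signal fitted relative to DMSO.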

Read-out in assay [2]: Transforming Growth Factor (TGFA), TGFA (gene 7039)
The experiment in a line: LTEA_HepaRG_TGFA: Life Technologies and Expression Analysis (LTEA) Assay for Transforming Growth Factor (TGFA) using HepaRG (AID 2283532; active = hit-call score of the fitted dose curve at least 0.9, where 1 is the maximum; inactive = score below 0.9). To be noted: mRNA level, 48 h; actives raise or lower the signal. The procedure, abridged:
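TGFA transcript quantified by qRT-PCR (Fluidigm arrays) against three housekeeping genes, after 48 hours chemical treatment of HepaRG cells. Top concentration 100 uM with half-log dilutions, 8 points, duplicates, 0.5% DMSO.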

Read-out in assay [3]: Transforming Growth Factor (TGFB1), TGFB1 (gene 7040)
In words: LTEA_HepaRG_TGFB1: Life Technologies and Expression Analysis (LTEA) Assay for Transforming Growth Factor (TGFB1) Transporter using HepaRG (AID 2283533; active = hit-call score of the fitted dose curve at least 0.9, where 1 is the maximum; inactive = score below 0.9). As to conditions: mRNA level, 48 h; actives raise or lower the signal. In short, it runs like this: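 Expression change of TGFB1 in human HepaRG cells is measured after a 48 h chemical exposure, up to 100 uM in 0.5% DMSO vehicle. Curves are fitted in both directions relative to the DMSO baseline.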

Read-out in the next assay: TIMP1, TIMP1 (gene 7076)
The experiment in a line: LTEA_HepaRG_TIMP1: Life Technologies and Expression Analysis (LTEA) Assay for TIMP1 using HepaRG (AID 2283534; active = hit-call score of the fitted dose curve at least 0.9, where 1 is the maximum; inactive = score below 0.9;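 for outcome: TaqMan qRT-PCR signal normalized to ACTB GAPDH and POLR2A housekeeping genes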). To be noted: mRNA level, 48 h; actives raise or lower the signal. The procedure, abridged:
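We dosed human liver HepaRG cultures for 48 hours with up to 100 uM test chemical and measured TIMP1 expression by qRT-PCR. Activity in either direction is fitted relative to the 0.5% DMSO vehicle.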

Read-out in assay [4]: Thyroid Hormone Responsive (THRSP), THRSP (gene 7069)
The experiment in a line: LTEA_HepaRG_THRSP: Life Technologies and Expression Analysis (LTEA) Assay for Thyroid Hormone Responsive (THRSP) using HepaRG (AID 2283536; active = hit-call score of the fitted dose curve at least 0.9, where 1 is the maximum; inactive = score below 0.9). As to conditions: mRNA level, 48 h; actives raise or lower the signal. The procedure, abridged: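 THRSP transcript quantified by Fluidigm qRT-PCR against three housekeeping genes after 48 h chemical exposure of HepaRG cells in serum-free induction medium; eight-point half-log series, top 100 uM, 0.5% DMSO vehicle, duplicate wells.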

Read-out in assay [5]: Cellular tumor antigen p53 (Homo sapiens) (UniProt P04637)
The experiment in a line: LTEA_HepaRG_TP53: Life Technologies and Expression Analysis (LTEA) Assay for Tumor Protein P53 (TP53) using HepaRG (AID 2283537; active = hit-call score of the fitted dose curve at least 0.9, where 1 is the maximum; inactive = score below 0.9). To be noted: mRNA level, 48 h; actives raise or lower the signal. In short, it runs like this:
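Gain or loss of TP53 mRNA signal is scored relative to 0.5% DMSO after 48 h chemical treatment of HepaRG liver cells, tested in duplicate at eight half-log concentrations up to 100 uM.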

Read-out in assay [6]: UDP glucuronosyltransferase (UGT1A1), UGT1A1 (gene 54658)
The experiment in a line: LTEA_HepaRG_UGT1A1: Life Technologies and Expression Analysis (LTEA) Assay for UDP glucuronosyltransferase (UGT1A1) using HepaRG (AID 2283538; active = hit-call score of the fitted dose curve at least 0.9, where 1 is the maximum; inactive = score below 0.9). To be noted: mRNA level, 48 h; actives raise or lower the signal. The procedure, abridged: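 Cells are plated, cultured 48 h, switched to serum-free induction medium, then dosed 48 h at eight concentrations (max 100 uM, 0.5% DMSO). RNA is isolated and UGT1A1 expression measured by qRT-PCR; changes versus DMSO are fitted in both directions.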

Read-out in assay [7]: UDP glucuronosyltransferase (UGT1A6), UGT1A6 (gene 54578)
In words: LTEA_HepaRG_UGT1A6: Life Technologies and Expression Analysis (LTEA) Assay for UDP glucuronosyltransferase (UGT1A6) using HepaRG (AID 2283539; active = hit-call score of the fitted dose curve at least 0.9, where 1 is the maximum; inactive = score below 0.9). To be noted: mRNA level, 48 h; actives raise or lower the signal. In short, it runs like this:
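Endpoint is UGT1A6 transcript induction or loss in a human liver cell line, quantified by TaqMan qRT-PCR 48 h after dosing. Concentrations ran from 100 uM downward in half-log steps in 0.5% DMSO; activity was fitted in both directions versus vehicle.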

Read-out in assay [8]: X-box binding protein 1 (XBP1), XBP1 (gene 7494)
The experiment in a line: LTEA_HepaRG_XBP1: Life Technologies and Expression Analysis (LTEA) Assay for X-box binding protein 1 (XBP1) using HepaRG (AID 2283540; active = hit-call score of the fitted dose curve at least 0.9, where 1 is the maximum; inactive = score below 0.9). To be noted: mRNA level, 48 h; actives raise or lower the signal. In short, it runs like this:
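Human HepaRG monolayers receive test chemical for 48 h across an eight-point half-log series starting at 100 uM. XBP1 mRNA gain or loss is scored against DMSO by qRT-PCR.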

Assay [9] can be described thus: LTEA_HepaRG_LDH_cytotoxicity: Cytotoxicity Assessment in the Life Technologies and Expression Analysis (LTEA) Assay (AID 2283563).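 For AC50: LDH activity released into spent culture medium as a marker of cell death.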 The procedure, abridged: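 Human HepaRG hepatic cells are treated with test chemicals for 48 h at up to 100 uM in 0.5% DMSO. Cytotoxicity is scored from medium LDH against the vehicle control.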
Assay [10] can be described thus: TOX21_p53_BLA_p2_viability: Viability Assessment in the Tox21 HCT-116 p53 Agonism Beta-lactamase Assay, Phase 2 (AID 2283591).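 Note: compound exposure lasted 16 h at 37 °C; actives lower the ATP signal meaning cytotoxicity.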 In short, it runs like this: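 Cytotoxicity readout: CellTiter-Glo ATP luminescence, 30 min at room temperature, after the beta-lactamase read. Cells were HCT116 exposed 16 h at 37C to compounds pin-transferred at 217-fold dilution from DMSO stocks.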

Assay [11] is described as follows: TOX21_p53_BLA_p3_viability: Viability Assessment in the Tox21 HCT-116 p53 Agonism Beta-lactamase Assay, Phase 3 (AID 2283593).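 Note: cells exposed to compound for 16 h before reading.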 The procedure, abridged:
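Cellular ATP was quantified by CellTiter-Glo luminescence, read after 30 min at room temperature. Beforehand, HCT116 cells (4000/well) received compound 5 h post-seeding, 217-fold diluted from DMSO, then incubated 16 h at 37C.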

Assay [12] concerns the target Cellular tumor antigen p53 (Homo sapiens) (UniProt P04637). The experiment in a line: TOX21_p53_BLA_p3_ratio: Tox21 HCT-116 p53 Agonism Beta-lactamase Assay, Ratio, Phase 3 (AID 2283596). In short, it runs like this: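 Cells were seeded at 4000/well, rested 5 h at 37C, then dosed with DMSO compound solutions (217-fold dilution) for 16 h. CCF4-AM substrate was loaded for 2 h at room temperature, and the 460/530 nm emission ratio was fitted for gain of signal versus DMSO.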

Assay [13] can be described thus: TOX21_p53_BLA_p4_viability: Viability Assessment in the Tox21 HCT-116 p53 Agonism Beta-lactamase Assay, Phase 4 (AID 2283597).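 Note: hits lower the luminescence signal meaning cytotoxicity.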 The procedure, abridged: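 Viability is taken as cellular ATP: after 16 h compound exposure of HCT116 cells and a 2 h room-temperature CCF4-AM substrate step, CellTiter-Glo reagent is added and luminescence is measured 30 min later.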
Assay [14] concerns the target Cellular tumor antigen p53 (Homo sapiens) (UniProt P04637). In words: TOX21_p53_BLA_p5_ratio: Tox21 HCT-116 p53 Agonism Beta-lactamase Assay, Ratio, Phase 5 (AID 2283599). The procedure, abridged: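 Beta-lactamase reporter ratio (blue 460 nm over green 530 nm, 405 nm excitation) after 2 h CCF4-AM loading, in HCT-116 cells exposed 16 h at 37 C to compounds pinned at 217-fold dilution. Increases relative to DMSO baseline scored.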

Assay [15] shares this target. In words: TOX21_p53_BLA_p4_ratio: Tox21 HCT-116 p53 Agonism Beta-lactamase Assay, Ratio, Phase 4 (AID 2283601). The procedure, abridged:
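Signal is the blue/green (460nm/530nm) ratio of cleaved versus uncleaved CCF4-AM substrate, read after 2 h substrate loading. Cells were HCT116 carrying the p53-responsive beta-lactamase reporter, dosed 16 h at 37C, 5% CO2; CellTiter-Glo measured in parallel.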

The nature of assay [16]: Tanguay_ZF_120hpf_MORT_legacy: (Legacy) Oregon State University Tanguay Lab 120 Hour Post-fertilization zebrafish Assay for Mortality (AID 2283633).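 For AC50: fitted as increase in binary mortality versus DMSO negative control.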 The procedure, abridged:
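Mortality endpoint from a multiplexed whole-embryo zebrafish screen. Dechorionated wild-type embryos received compound at 6 hpf and remained under static exposure at 28C until 120 hpf, with death noted as a present/absent call.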

For assay [17], the target named is Cellular tumor antigen p53 (Homo sapiens) (UniProt P04637). In words: TOX21_p53_BLA_p2_ratio: Tox21 HCT-116 p53 Agonism Beta-lactamase Assay, Ratio, Phase 2 (AID 2283592). In short, it runs like this:
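Cleaved-to-uncleaved substrate ratio (460 vs 530 nm) measured in HCT116 cells with an inducible beta-lactamase reporter linked to p53 activity. Compounds incubated 16 h at 37C before 2 h room-temperature CCF4-AM loading.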

The nature of assay [18]: TOX21_p53_BLA_p5_viability: Viability Assessment in the Tox21 HCT-116 p53 Agonism Beta-lactamase Assay, Phase 5 (AID 2283600). The procedure, abridged:
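Viability is taken from cellular ATP content, measured by luciferase luminescence in the same wells after the beta-lactamase ratio read. Cells are seeded at 4000 per well and exposed to DMSO-dissolved compounds, diluted 217-fold, for 16 h.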

Assay [19] is described as follows: ATG_XTT_Cytotoxicity: Cytotoxicity Assessment in the Attagene TRANS-FACTORIAL HepG2 Assay (AID 2283584).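 For AC50: XTT signal for cell number as viability in transfected HepG2 cells; cells exposed to compound for 24 h before reading; active means loss of viability signal versus DMSO baseline.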 The procedure, abridged:
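Transfect HepG2 with GAL4-UAS reporter units, dose compound, incubate 24 h, then measure viable cell number by XTT. Fit concentration response against DMSO baseline.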

Values joined by “and” are separate entries in the source; they are usually repeats but may differ in a detail not shown here. Identical values can stand only once. Records with an inconclusive call do not appear. Active and inactive are the calls of the source. Rule for the calls, unless noted: active = hit-call score of the fitted dose curve at least 0.9, where 1 is the maximum; inconclusive = response in the unintended direction; inactive = score below 0.9.

Chain of Cellular tumor antigen p53 (Homo sapiens) (P04637 whole entry, looked up): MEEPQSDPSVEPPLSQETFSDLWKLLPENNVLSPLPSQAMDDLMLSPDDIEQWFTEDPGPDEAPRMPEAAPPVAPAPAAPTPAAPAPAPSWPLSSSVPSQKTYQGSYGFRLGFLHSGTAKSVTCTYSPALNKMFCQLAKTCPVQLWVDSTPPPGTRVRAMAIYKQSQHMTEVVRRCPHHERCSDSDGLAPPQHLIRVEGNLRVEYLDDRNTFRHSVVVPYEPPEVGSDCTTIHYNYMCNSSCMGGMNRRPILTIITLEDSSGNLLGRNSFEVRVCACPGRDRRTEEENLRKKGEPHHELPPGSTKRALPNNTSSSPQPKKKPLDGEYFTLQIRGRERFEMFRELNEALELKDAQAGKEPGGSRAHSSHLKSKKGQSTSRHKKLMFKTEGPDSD

For `C=CC(=O)OCCCCCC(C)C`, the outcome was “inactive” in [1]; “inactive” in assay [2]; “inactive” in [3]; “inactive” with TIMP1, TIMP1 (gene 7076); “inactive” in [4]; “inactive” in [5]. Also, the compound was called inactive in assay [6], in assay [7], in [8], in [9], in assay [10] and in assay [11]. Further, the result in assay [12], in [13], in assay [14], in [15] and in assay [16] was inactive.

Take `CC(C)(c1ccccc1)c1ccc(O)c(C(C)(C)c2ccccc2)c1`: the AC50 in [1] was 86.3 µM (active); in assay [4], 12.7 µM (active); in assay [6], 12.2 µM (active); in assay [9] it was 72.2 µM (active); in assay [10], 11.4 µM (active) and 20.3 µM (active); in assay [17] it was 43.2 µM (active) and 46.9 µM (active). For the same compound, the AC50 was 40.5 µM (active) and 53.8 µM (active) in [11]; 80.6 µM (active) and 83.7 µM (active) in assay [12]; 12.1 µM (active) and 16.6 µM (active) in assay [13]; 73.6 µM (active) and 51.9 µM (active) in assay [14]; 39.1 µM (active) and 24.3 µM (active) in assay [18]; 37.5 µM (active) and 29 µM (active) in assay [15]. Also, the outcome in assay [2] is “inactive”; in assay [3], “inactive”; with TIMP1, TIMP1 (gene 7076) it was “inactive”; in assay [5] it was “inactive”; in assay [7], “inactive”; in assay [8], “inactive”. In assay [16], the call was inactive.

On to `Cn1sc(Cl)cc1=O`, for which the outcome is “inactive” in [1]; “inactive” in [2]; “inactive” in assay [3]; “inactive” in the assay with TIMP1, TIMP1 (gene 7076); “inactive” in assay [4]; “inactive” in assay [5]. Moreover, the compound was called inactive in [6], in assay [7], in [8], in assay [9], in assay [19] and in assay [10]. The result in [17], in assay [12], in assay [14], in assay [18] and in assay [15] was inactive. Also, the AC50 in assay [16] was 25.7 µM (active).

Regarding `Cc1ccccc1N`, the outcome in assay [1] was “inactive”; in assay [2] it was “inactive”; in [3] it was “inactive”; with TIMP1, TIMP1 (gene 7076), “inactive”; in [4], “inactive”; in assay [5], “inactive”. Moreover, the outcome in assay [6], in assay [7], in assay [8], in assay [9], in assay [19] and in assay [10] was inactive. Moreover, the result in assay [17], in [12], in assay [13], in assay [14], in assay [18] and in assay [15] was inactive. Moreover, the compound was classed as inactive in assay [16].

As for `CC(=O)[O][Hg][c]1ccccc1`, the concentration at half-maximal activity (AC50) in [1] is 17.6 µM (active); in [2], 23 µM (active); in [3], 23 µM (active); in the assay with TIMP1, TIMP1 (gene 7076), 83.7 µM (active); in [4], 2.11 µM (active); in assay [5], 0.193 µM (active). The AC50 was 32.5 µM (active) in [6]; 18.4 µM (active) in assay [7]; 11.6 µM (active) in [8]; 0.688 µM (active) in [9]; 8.24 µM (active) in assay [19]; 2.74 µM (active) and 2.65 µM (active) and 3.55 µM (active) in [10]. Also, the AC50 in assay [17] is 4.84 µM (active) and 12.5 µM (active) and 8.1 µM (active); in assay [11], 254 nM (active) and 422 nM (active) and 682 nM (active); in [12], 1.46 µM (active) and 1.07 µM (active) and 1.23 µM (active); in assay [13], 3.63 µM (active) and 4.05 µM (active) and 3.54 µM (active); in assay [14], 2.9 µM (active) and 2.82 µM (active) and 4.64 µM (active); in assay [15], 7.28 µM (active) and 2.97 µM (active) and 7.86 µM (active). Moreover, the AC50 in assay [16] is 0.179 µM (active).
